# A number with no mark means an inactive call. Inconclusive results are not listed. Activity calls are given as the source filed them. Unless noted, calls follow the shape of the dose curve; as a rule, active = well fitted curve in either direction with a large enough effect (not every such curve was filed as active); inconclusive = small, poorly fitted or top-dose-only effect, or another doubt; inactive = flat fitted curve, though single readings scatter.
# Experiments:
# [1] = target: Lysosomal acid glucosylceramidase (Homo sapiens) (UniProt P04062); test: Glucocerebrosidase-p2 (AID 348; in the data active = potency below about 10 µM; also: potency is read from the fitted curve at half-maximal effect); conditions: purified GBA, blue fluorogenic substrate, 40 min
# Method in brief: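 Compounds titrated from 0.6 nM upwards against 0.2 nM enzyme in pH 5.9 citric acid/KH2PO4, taurocholate, tween-20; blue fluorogenic substrate 80 uM, 40 min room temperature, stopped and read Ex 365/Em 440 for AC50.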
# [2] = AP1 Signaling Pathway (AID 357); conditions: ME-180 AP-1-bla reporter, EGF-induced, beta-lactamase ratio, 5 h; at 7.69 µM (top of the series) unless noted;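 also: ME-180 reporter cells stimulated with EGF at its EC50 level; % is scaled to controls: 0 for no effect and ±100 for the full control effect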
# Method in brief: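 Titration-series screen for positive or negative modulators of EC50 EGF-induced signaling in ME-180 cells carrying an AP-1-driven beta-lactamase reporter. After 5 hours at 37 degrees Celsius, CCF4 460nm/530nm emission ratio gave %Activity; AC50 values derived.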
# [3] = Stat Signaling Pathway (AID 446); conditions: ME-180 SIE beta-lactamase reporter, IL-6 stimulated, 5 h; at 7.69 µM (top of the series) unless noted;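 also: ME-180 cervical cancer cells given 40 pM IL-6 alongside compound; SIE-controlled beta-lactamase reporter measured as 460/530 nm FRET emission ratio; % is scaled to controls: 0 for no effect and ±100 for the full control effect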
# Method in brief: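 Reporter line: ME-180 cervical carcinoma, SIE-beta-lactamase. Treatment: compound with 40 pM IL-6, 5 hrs, 37 C, in low-serum OPTI-MEM with 10 mM HEPES pH 7.3. Detection: 460/530 nm fluorescence.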
# [4] = target: Glucocorticoid receptor (Homo sapiens) (UniProt P04150); test: GR-EFC Redistribution (AID 451; calls by dose curve; also: potency is read from the fitted curve at half-maximal effect); conditions: CHO-K1 GR-EFC translocation, beta-gal luminescence, 2 h
# Method in brief: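 CHO-K1 cells expressing nuclear EA and GR-ED fragments of b-gal; compounds titrated up to 46 uM final, 2 h at 37 C. GR nuclear translocation read as complemented b-gal luminescence after 1 h RT detection.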
# [5] = target: Mitogen-activated protein kinase 10 (Mus musculus) (UniProt Q61831); test: JNK3 AlphaScreen Assay (AID 530); conditions: JNK3 lysate, c-Jun phosphorylation; series mostly up to 57.1 µM;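 also: kinase came from lysate of stimulated human HepG2 cells; signal reports phosphorylation of biotinylated GST-cJun 1-79 at Ser73 with 10 µM ATP; % is scaled to controls: 0 for no effect and ±100 for the full control effect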
# Method in brief: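 Pre-activated (IL-1β/TNFα) JNK3 in HepG2 lysates phosphorylates biotin-GST-cJun(1-79), 10 uM ATP; anti-phospho-cJun(Ser73) AlphaScreen read at room temperature, pH 7.6 Tris buffer. Compounds pre-incubated 15 min as titrations.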
# [6] = target: 3',5'-cyclic-AMP phosphodiesterase 4B (Homo sapiens) (UniProt Q07343); test: qHTS Assay for Inhibitors of PDE-IV (AID 607; active = well fitted activation curve with a large enough effect in the main read-out, with a control signal flat, not every such curve was filed as active; also: % of control where 0% means no effect); conditions: HEK293 ACTOne CNG channel cells, membrane potential fluorescence; series mostly up to 22.9 µM
# Method in brief: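 Cell-based read-out of cAMP via a modified cyclic nucleotide-gated channel and membrane potential dye (535/590 nm) in HEK293 cells expressing PDE4 endogenously. Compounds tested up to 22.9 uM final; 100 uM RO 20-1724 reference.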
# [7] = Primary qHTS for small molecule stabilizers of the endoplasmic reticulum resident proteome: Secreted ER Calcium Modulated Protein (SERCaMP) assay (AID 1508630; active = well fitted curve in the direction sought with a large enough effect; an effect the other way counts as inactive or inconclusive; also: % is scaled to controls: 0 for no effect and ±100 for the full control effect); conditions: SH-SY5Y GLuc-SERCaMP (Gaussia luciferase released on ER calcium loss) secretion, thapsigargin, luminescence; series mostly up to 38.4 µM
# Method in brief: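 GLuc-SERCaMP-expressing SH-SY5Y cells, pretreated 16 h with compound, are challenged with thapsigargin to empty ER calcium stores; after 4 h, coelenterazine is added directly to the medium and luminescence is imaged.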
# [8] = qHTS Assay for Identification of Small Molecule Agonists for Hypoxia Response Element Signaling Pathway (AID 914; active = well fitted activation curve with a large enough effect in the signal ratio, with a control signal flat, not every such curve was filed as active; the % refers to the signal ratio; also: % of control where 0% means no effect); conditions: ME-180 (cervical carcinoma) HRE-bla reporter, beta-lactamase ratio, CoCl2, 17 h; activation: stronger effect = higher value
# Method in brief: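 Compounds in a titration series were added to ME-180 reporter cells alongside an EC50 level of CoCl2. After 17 hours, beta-lactamase activity was read as the 460nm/530nm emission ratio of CCF4, giving AC50 values.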
# [9] = NFAT Signaling Pathway (AID 444); conditions: Jurkat NFAT-bla M1, carbachol, beta-lactamase ratio, 5 h; at 7.69 µM (top of the series) unless noted
# Method in brief: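 Jurkat cells with NFAT-driven β-lactamase reporter and co-expressed M1 receptor, stimulated with carbachol (final 1 uM, ~EC50), compound titration, 5 h at 37 °C. CCF4 loaded 1 h at RT; 460/530 nm ratio gave %activity and AC50.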
# [10] = target: Cytochrome P450 3A4 (Homo sapiens) (UniProt P08684); test: qHTS Assay for Activators of Cytochrome P450 3A4 (AID 885; active = well fitted curve in the direction sought with a large enough effect; an effect the other way counts as inactive or inconclusive; also: nearly all actives have a fitted effect of over 65% in size; also: potency is read from the fitted curve at half-maximal effect); conditions: recombinant CYP3A4, Luciferin-PPXE luminescence, 60 min; series mostly up to 57.1 µM
# Method in brief: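 Signal was normalized against complete inhibition by 57 uM ketoconazole. The reaction used 20nM CYP3A4 with 25uM Luciferin-PPXE, 10-min compound preincubation and a 60-min NADPH-supported step at RT.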
# [11] = target: Glucocorticoid receptor (Homo sapiens) (UniProt P04150); test: GR-GFP Redistribution (AID 450;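 active = compounds whose dose series gives a full or clear partial fitted curve of increased nuclear translocation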; also: potency is read from the fitted curve at half-maximal effect); conditions: U2OS GR-GFP nuclear translocation, laser cytometry, 2 h
# [12] = Confirmation and Secondary Assay for Modulators of Hemoglobin Beta Chain Splicing at IVS2 654 locus (AID 910; active = well fitted curve in the direction sought with a large enough effect; an effect the other way counts as inactive or inconclusive;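 also: HeLa cells stably carrying EGFP split by mutant beta-globin IVS2-654 intron; % of control where 0% means no effect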); conditions: HeLa EGFP-654 splicing reporter, GFP fluorescence, 48 h; series mostly up to 38.3 µM
# Method in brief: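 HeLa cells stably expressing EGFP interrupted by β-globin IVS2-654 intron, seeded overnight in Opti-MEM/2% FCS, then treated 2 days at 37 °C. Restored splicing read as total peak GFP intensity per well by laser scanning cytometry (488 nm excitation, 500–520 nm emission); 500 nM antisense PNA as control.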
# [13] = target: Ubiquitin carboxyl-terminal hydrolase 1 (Homo sapiens) (UniProt O94782); test: Inhibitors of USP1/UAF1: Pilot qHTS (AID 504865; active = well fitted curve in the direction sought with a large enough effect; an effect the other way counts as inactive or inconclusive; also: potency is read from the fitted curve at half-maximal effect; nearly all actives have a fitted effect of over 35% in size); conditions: purified USP1/UAF1, Ub-rhodamine cleavage fluorescence; series mostly up to 54.9 µM
# Method in brief: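 Deubiquitinase activity followed as kinetic rhodamine fluorescence release from 150 nM Ub-Rho. 1 nM USP1/UAF1 with compound, after 15 min room-temperature preincubation, in HEPES pH 7.8 buffer containing TCEP, EDTA, BSA and Tween-20.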
# [14] = target: Cytochrome P450 1A2 (Homo sapiens) (UniProt P05177); test: p450-cyp1a2 (AID 410; calls by dose curve; also: potency is read from the fitted curve at half-maximal effect;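 as to activity change, negative = inhibition: -100% = full effect of reference inhibitor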); conditions: recombinant CYP1A2, luciferin-ME demethylation, luminescence; series mostly up to 57 µM
# Method in brief: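 Luminescent readout of luciferin formed from Luciferin-ME by human CYP1A2; data normalized against complete inhibition by 57 uM furafylline. Enzyme 20nM, substrate 100uM at Km, 100mM KPO4 buffer, 60 min reaction at room temperature.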
# [15] = target: Cytochrome P450 3A4 (Homo sapiens) (UniProt P08684); test: qHTS Assay for Inhibitors and Substrates of Cytochrome P450 3A4 (AID 884; active = well fitted curve in the direction sought with a large enough effect; an effect the other way counts as inactive or inconclusive; also: % is scaled to controls: 0 for no effect and ±100 for the full control effect; nearly all actives have a fitted effect of over 50% in size); conditions: recombinant CYP3A4, Luciferin-PPXE luminescence; series mostly up to 57.1 µM
# Method in brief: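 20 nM human CYP3A4 with 25 uM Luciferin-PPXE (at KM) in 200 mM KPO4, preincubated 10 min with compound; NADPH regeneration started a 60 min RT reaction. Luciferin detected by luminescence, normalized to 57 uM ketoconazole as full inhibition.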
# [16] = target: Cytochrome P450 2C9 (Homo sapiens) (UniProt P11712); test: qHTS Assay for Inhibitors and Substrates of Cytochrome P450 2C9 (AID 883; active = well fitted curve in the direction sought with a large enough effect; an effect the other way counts as inactive or inconclusive; also: % is scaled to controls: 0 for no effect and ±100 for the full control effect; nearly all actives have a fitted effect of over 60% in size); conditions: recombinant CYP2C9, luciferin-H luminescence, 60 min; series mostly up to 57.1 µM
# Method in brief: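 10nM CYP2C9 + 100uM Luciferin-H (=KM), 25mM KPO4; cpd 10 min 37C; NADPH regen, 60 min 37C; stop/detect with P450 Glo-Buffer 20 min; luminescence. Norm. to 57uM sulphaphenazole as full inhibition.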
# Sequence of Cytochrome P450 1A2 (Homo sapiens) (P05177 whole entry, looked up): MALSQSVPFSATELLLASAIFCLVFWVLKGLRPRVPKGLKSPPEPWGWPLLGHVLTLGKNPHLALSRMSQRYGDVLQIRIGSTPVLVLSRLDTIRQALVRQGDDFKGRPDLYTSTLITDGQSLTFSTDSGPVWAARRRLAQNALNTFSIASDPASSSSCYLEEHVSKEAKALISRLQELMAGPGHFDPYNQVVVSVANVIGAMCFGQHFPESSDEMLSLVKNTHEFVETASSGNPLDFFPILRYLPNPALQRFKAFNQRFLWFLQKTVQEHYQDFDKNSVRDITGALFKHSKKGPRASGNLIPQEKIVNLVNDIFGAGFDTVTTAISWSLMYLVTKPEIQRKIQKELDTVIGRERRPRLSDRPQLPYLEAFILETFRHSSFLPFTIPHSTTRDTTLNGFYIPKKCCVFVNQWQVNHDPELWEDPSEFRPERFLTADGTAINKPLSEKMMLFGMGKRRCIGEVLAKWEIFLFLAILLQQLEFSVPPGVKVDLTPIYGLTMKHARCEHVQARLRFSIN
# Sequence of Glucocorticoid receptor (Homo sapiens) (P04150 whole entry, looked up, the tested form may be a part): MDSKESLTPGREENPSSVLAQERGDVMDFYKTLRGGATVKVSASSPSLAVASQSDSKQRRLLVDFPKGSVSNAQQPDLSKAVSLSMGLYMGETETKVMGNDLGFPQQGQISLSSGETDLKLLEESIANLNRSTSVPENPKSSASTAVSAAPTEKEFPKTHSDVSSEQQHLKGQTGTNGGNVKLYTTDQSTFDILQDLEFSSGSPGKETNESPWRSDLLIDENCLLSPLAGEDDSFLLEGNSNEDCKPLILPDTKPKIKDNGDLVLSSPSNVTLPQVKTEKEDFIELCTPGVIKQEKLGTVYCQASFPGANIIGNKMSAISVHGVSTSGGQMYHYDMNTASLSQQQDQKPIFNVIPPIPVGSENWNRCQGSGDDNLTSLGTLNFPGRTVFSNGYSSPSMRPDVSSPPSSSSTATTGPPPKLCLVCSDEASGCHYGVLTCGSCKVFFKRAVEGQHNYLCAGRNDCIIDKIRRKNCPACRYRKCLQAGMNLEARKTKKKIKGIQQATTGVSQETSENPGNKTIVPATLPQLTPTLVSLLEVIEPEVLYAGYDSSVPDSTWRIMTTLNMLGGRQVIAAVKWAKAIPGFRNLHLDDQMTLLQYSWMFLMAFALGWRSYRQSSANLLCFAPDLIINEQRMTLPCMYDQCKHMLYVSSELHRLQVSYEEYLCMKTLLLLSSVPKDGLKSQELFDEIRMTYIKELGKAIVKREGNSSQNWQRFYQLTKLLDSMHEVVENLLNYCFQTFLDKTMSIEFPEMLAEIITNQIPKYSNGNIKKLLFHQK
# Sequence of 3',5'-cyclic-AMP phosphodiesterase 4B (Homo sapiens) (Q07343 whole entry, looked up): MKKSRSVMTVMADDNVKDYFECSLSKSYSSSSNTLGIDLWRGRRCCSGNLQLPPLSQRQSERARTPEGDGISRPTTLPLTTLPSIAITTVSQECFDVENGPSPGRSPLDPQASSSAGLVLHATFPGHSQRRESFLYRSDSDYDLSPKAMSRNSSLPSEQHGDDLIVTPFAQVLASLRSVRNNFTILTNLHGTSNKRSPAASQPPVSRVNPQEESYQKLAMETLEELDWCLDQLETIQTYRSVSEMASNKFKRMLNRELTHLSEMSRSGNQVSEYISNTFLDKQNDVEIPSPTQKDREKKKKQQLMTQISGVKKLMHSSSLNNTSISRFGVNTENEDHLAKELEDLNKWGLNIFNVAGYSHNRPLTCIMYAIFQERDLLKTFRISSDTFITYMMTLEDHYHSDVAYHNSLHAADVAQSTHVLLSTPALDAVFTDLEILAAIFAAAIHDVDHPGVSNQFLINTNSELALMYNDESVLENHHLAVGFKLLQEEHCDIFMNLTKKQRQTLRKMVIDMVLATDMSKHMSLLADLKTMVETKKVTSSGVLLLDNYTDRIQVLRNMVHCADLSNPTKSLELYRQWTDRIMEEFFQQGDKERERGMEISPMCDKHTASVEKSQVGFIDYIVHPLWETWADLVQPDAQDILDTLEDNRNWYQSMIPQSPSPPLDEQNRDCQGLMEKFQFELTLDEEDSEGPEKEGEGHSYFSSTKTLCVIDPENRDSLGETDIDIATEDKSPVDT
# Sequence of Cytochrome P450 3A4 (Homo sapiens) (P08684 whole entry, looked up): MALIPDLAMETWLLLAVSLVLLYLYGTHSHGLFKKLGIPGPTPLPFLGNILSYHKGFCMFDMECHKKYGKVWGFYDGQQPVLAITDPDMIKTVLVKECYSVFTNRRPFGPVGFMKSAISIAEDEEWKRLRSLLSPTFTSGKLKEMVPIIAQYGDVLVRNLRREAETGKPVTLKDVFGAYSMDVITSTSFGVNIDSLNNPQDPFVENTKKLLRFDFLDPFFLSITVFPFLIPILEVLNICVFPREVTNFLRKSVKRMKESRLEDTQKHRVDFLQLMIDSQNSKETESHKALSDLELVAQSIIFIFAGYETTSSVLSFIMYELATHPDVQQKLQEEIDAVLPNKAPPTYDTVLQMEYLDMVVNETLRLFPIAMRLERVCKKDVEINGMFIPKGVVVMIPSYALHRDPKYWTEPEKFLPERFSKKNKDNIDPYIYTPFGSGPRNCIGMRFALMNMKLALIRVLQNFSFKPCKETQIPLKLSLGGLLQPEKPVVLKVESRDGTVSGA
# Sequence of Lysosomal acid glucosylceramidase (Homo sapiens) (P04062 whole entry, looked up): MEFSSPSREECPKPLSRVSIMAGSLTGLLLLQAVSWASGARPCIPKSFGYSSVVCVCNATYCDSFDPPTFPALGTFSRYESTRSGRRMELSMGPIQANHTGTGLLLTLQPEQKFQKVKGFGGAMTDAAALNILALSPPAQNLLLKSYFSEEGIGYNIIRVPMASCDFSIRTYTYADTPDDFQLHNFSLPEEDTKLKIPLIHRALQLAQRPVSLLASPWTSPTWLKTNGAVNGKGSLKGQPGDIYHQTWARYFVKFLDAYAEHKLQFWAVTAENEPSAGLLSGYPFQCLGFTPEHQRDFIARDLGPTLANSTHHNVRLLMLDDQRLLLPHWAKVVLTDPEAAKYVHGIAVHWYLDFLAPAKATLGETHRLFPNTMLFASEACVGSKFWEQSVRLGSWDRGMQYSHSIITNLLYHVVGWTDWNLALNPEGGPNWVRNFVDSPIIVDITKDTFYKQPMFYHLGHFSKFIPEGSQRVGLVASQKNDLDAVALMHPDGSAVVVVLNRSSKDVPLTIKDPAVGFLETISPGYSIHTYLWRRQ
# Sequence of Cytochrome P450 2C9 (Homo sapiens) (P11712 whole entry, looked up): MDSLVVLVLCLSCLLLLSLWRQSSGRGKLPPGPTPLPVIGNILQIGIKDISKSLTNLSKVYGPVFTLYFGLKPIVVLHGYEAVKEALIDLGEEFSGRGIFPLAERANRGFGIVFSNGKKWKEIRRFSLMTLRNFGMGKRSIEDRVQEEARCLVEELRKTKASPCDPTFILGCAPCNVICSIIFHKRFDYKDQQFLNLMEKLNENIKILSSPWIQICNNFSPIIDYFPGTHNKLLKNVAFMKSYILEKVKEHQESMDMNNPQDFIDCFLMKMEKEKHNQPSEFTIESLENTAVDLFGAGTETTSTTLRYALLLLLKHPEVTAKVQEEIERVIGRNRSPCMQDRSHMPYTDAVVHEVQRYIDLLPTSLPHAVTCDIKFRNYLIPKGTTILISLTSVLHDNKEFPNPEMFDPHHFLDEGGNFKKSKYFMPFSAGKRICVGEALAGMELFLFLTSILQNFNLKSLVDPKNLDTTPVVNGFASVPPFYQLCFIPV
# Sequence of Ubiquitin carboxyl-terminal hydrolase 1 (Homo sapiens) (O94782 whole entry, looked up): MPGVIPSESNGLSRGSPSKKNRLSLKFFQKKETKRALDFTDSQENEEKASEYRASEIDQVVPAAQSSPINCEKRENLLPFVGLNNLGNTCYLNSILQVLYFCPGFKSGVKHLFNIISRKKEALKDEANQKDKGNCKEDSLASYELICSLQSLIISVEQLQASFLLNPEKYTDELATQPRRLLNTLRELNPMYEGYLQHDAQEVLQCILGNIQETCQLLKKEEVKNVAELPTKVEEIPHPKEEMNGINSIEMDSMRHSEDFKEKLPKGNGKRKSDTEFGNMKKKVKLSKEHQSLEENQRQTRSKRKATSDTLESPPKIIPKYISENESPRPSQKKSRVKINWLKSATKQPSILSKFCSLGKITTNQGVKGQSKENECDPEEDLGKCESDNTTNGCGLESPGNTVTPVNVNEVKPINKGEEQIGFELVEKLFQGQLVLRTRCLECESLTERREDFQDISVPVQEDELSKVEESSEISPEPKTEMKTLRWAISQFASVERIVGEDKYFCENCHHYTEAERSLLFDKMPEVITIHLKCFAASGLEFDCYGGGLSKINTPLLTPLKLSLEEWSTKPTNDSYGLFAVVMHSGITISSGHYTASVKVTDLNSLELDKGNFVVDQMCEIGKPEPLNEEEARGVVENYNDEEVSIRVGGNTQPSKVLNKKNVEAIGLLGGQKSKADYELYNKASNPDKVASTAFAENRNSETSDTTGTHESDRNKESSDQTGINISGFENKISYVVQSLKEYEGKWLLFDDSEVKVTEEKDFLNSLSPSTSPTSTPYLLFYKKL
structure (smiles),measurement,setting,value
CC(=O)N1CCC2(CCN(Cc3ccc(C#N)cc3)CC2)CC1,Potency,[1],> 11.4 µM
same,"activity change, negative = inhibition",[2],-3.09%
same,"activity, negative = inhibition",[3],6.19%
same,Potency,[4],> 46 µM
same,Potency,[5],inactive
same,Potency,[6],inactive
same,outcome,[7],inactive
O=C(c1cnccn1)N1CCC2(CCCN(c3ccncc3)C2)CC1,Potency,[1],> 11.4 µM
same,"activity change, negative = inhibition",[2],-3.01%
same,"activity, negative = inhibition",[3],-6.12%
same,Potency,[4],> 46 µM
same,Potency,[5],inactive
same,Potency,[6],inactive
same,outcome,[7],inactive
O=C(Nc1cccc(F)c1)N1CCCC2(CCN(C(=O)c3ccco3)CC2)C1,Potency,[1],> 11.4 µM
same,"activity change, negative = inhibition",[2],-8.03%
same,"activity, negative = inhibition",[3],0.264%
same,Potency,[4],> 46 µM
same,Potency,[5],inactive
same,outcome,[7],inactive
COc1ccc(C(=O)N2CCC3(CCCN(c4ccncc4)C3)CC2)cc1,Potency,[1],> 11.4 µM
same,"activity change, negative = inhibition",[2],7.18%
same,"activity, negative = inhibition",[3],8.4%
same,Potency,[4],> 46 µM
same,Potency,[5],inactive
same,Potency,[6],inactive
same,outcome,[7],inactive
O=C(c1cnccn1)N1CCC2(CC1)CCN(c1cccc(-c3ccccc3)c1)CC2,Potency,[1],> 11.4 µM
same,"activity change, negative = inhibition",[2],-9.46%
same,"activity, negative = inhibition",[3],-13.7%
same,Potency,[4],> 46 µM
same,outcome,[7],inactive
N#Cc1cccc(NC(=O)N2CCCC3(CCN(C(=O)c4ccncc4)CC3)C2)c1,Potency,[1],> 11.4 µM
same,"activity change, negative = inhibition",[2],-9.49%
same,"activity, negative = inhibition",[3],1.51%
same,Potency,[4],> 46 µM
same,Potency,[5],inactive
same,Potency,[6],inactive
same,activation,[8],-1.72%
same,outcome,[7],inactive
O=C(c1ccncc1)N1CCC[C@@]2(CCN(Cc3cc(C(F)(F)F)cc(C(F)(F)F)c3)C2)C1,Potency,[1],> 11.4 µM
same,"activity change, negative = inhibition",[2],8.67%
same,"activity, negative = inhibition",[3],-0.599%
same,Potency,[4],> 46 µM
same,Potency,[5],inactive
same,Potency,[6],inactive
same,outcome,[7],inactive
N#Cc1ccc(CN2CCC3(CC2)CCN(C(=O)c2cnccn2)CC3)cc1,Potency,[1],> 11.4 µM
same,"activity change, negative = inhibition",[2],4.06%
same,"activity, negative = inhibition",[3],-7.54%
same,Potency,[4],> 46 µM
same,Potency,[5],inactive
same,Potency,[6],inactive
same,outcome,[7],inactive
O=C(c1ccco1)N1CCC2(CC1)CCN(c1ccccn1)CC2,Potency,[1],> 11.4 µM
same,"activity change, negative = inhibition",[2],-7.81%
same,"activity, negative = inhibition",[3],-0.852%
same,Potency,[4],> 46 µM
same,Potency,[5],inactive
same,Potency,[6],inactive
same,outcome,[7],inactive
COc1ccc(NC(=O)N2CC[C@@]3(CCCN(C(=O)c4cccc(F)c4)C3)C2)cc1,Potency,[1],> 11.4 µM
same,"activity change, negative = inhibition",[2],-11.4%
same,"activity change, negative = inhibition",[9],6.04%
same,Potency,[4],> 46 µM
same,Potency,[5],inactive
same,Potency,[6],inactive
same,Potency,[10],inactive
same,outcome,[7],inactive
Cc1cccc(CNc2cc(-c3ccccc3C)ncn2)c1,Potency,[1],> 11.4 µM
same,"activity change, negative = inhibition",[2],13.4%
same,"activity, negative = inhibition",[3],-8.32%
same,Potency,[11],> 46 µM
same,Potency,[4],> 46 µM
same,Potency,[5],inactive
same,Potency,[12],inactive
same,activation,[8],16.7%
same,Potency,[13],44.7 µM (active)
same,outcome,[7],inactive
CC(=O)N1CCC2(CC1)CCN(C(=O)Nc1cccc(C#N)c1)CC2,Potency,[1],> 11.4 µM
same,"activity change, negative = inhibition",[2],4.49%
same,"activity change, negative = inhibition",[9],8.82%
same,Potency,[4],> 46 µM
same,Potency,[5],inactive
same,Potency,[6],inactive
same,outcome,[7],inactive
COc1ccc(C(=O)N2CCC3(CCCN(c4ccc(-c5ccccc5)cc4)C3)CC2)cc1,Potency,[1],> 11.4 µM
same,"activity change, negative = inhibition",[2],-8.58%
same,"activity, negative = inhibition",[3],0.229%
same,Potency,[4],> 46 µM
same,Potency,[5],inactive
same,Potency,[6],inactive
same,outcome,[7],inactive
O=C(c1ccco1)N1CCC2(CCCN(c3cccc(-c4ccccc4)c3)C2)CC1,Potency,[1],> 11.4 µM
same,"activity change, negative = inhibition",[2],12.9%
same,"activity, negative = inhibition",[3],-5.55%
same,Potency,[4],> 46 µM
same,Potency,[5],inactive
same,outcome,[7],inactive
N#Cc1ccc(CN2CCCC3(CCN(C(=O)c4cnccn4)CC3)C2)cc1,Potency,[1],> 11.4 µM
same,"activity change, negative = inhibition",[2],-6.06%
same,"activity, negative = inhibition",[3],-1.62%
same,Potency,[4],> 46 µM
same,Potency,[5],inactive
same,Potency,[6],inactive
same,activation,[8],-10.7%
same,outcome,[7],inactive
Cn1c(=O)c(-c2ccc(Cl)cc2)nc2cnc(Oc3ccccc3)nc21,Potency,[1],> 11.4 µM
same,Potency,[14],0.2 µM (active)
same,"activity, negative = inhibition",[3],2.85%
same,Potency,[11],> 9.22 µM
same,Potency,[4],> 46 µM
same,Potency,[5],inactive
same,Potency,[6],inactive
same,Potency,[15],inactive
same,Potency,[10],20 µM (active)
same,outcome,[7],inactive
CCNc1ncc2nc(-c3ccccc3)c(=O)n(Cc3ccc(F)cc3)c2n1,Potency,[1],> 11.4 µM
same,Potency,[14],3.16 µM (active)
same,"activity, negative = inhibition",[3],82.9% [activator] (active)
same,Potency,[11],> 9.22 µM
same,Potency,[4],> 46 µM
same,Potency,[6],inactive
same,Potency,[16],inactive
same,Potency,[10],inactive
same,outcome,[7],inactive
COc1cccc(Cn2c(=O)c(C)nc3cnc(OCc4ccccc4)nc32)c1,Potency,[1],> 11.4 µM
same,"activity change, negative = inhibition",[9],-16.9%
same,"activity, negative = inhibition",[3],-3.44%
same,Potency,[11],> 9.22 µM
same,Potency,[4],> 46 µM
same,Potency,[5],inactive
same,outcome,[7],inactive
O=C(c1ccncc1)N1CCC2(CC1)CN(c1ccc(-c3ccccc3)cc1)C2,Potency,[1],> 11.4 µM
same,Potency,[14],inactive
same,"activity change, negative = inhibition",[9],17.4%
same,"activity, negative = inhibition",[3],-19.8%
same,Potency,[4],> 46 µM
same,Potency,[5],inactive
same,Potency,[6],inactive
same,Potency,[10],inactive
same,outcome,[7],inactive
